Laboratory results as given in PubChem BioAssay AID1159580 (chemical genetic matrix, 2015).
Where “and” joins values, the source holds several entries; their conditions need not be identical. Identical values can stand only once. The campaign covered roughly 5,500 compounds. About 2,000 (36%) were called active. Inconclusive results (about 18%) are left out. Rule as the data show it: active = normalized growth mostly below about 0.91 (no sharp cut-off); inconclusive = no clear call, values can overlap the other calls; inactive = mostly above about 0.92. The list shows a part of the results.

Assay: chemical genetic growth profiling, strain panel (AID 1159580);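 also: tested at 20 µM; growth read once vehicle control cultures reached saturation at 30 °C; 1 = growth at the plate median or of vehicle wells; lower values mean less growth of the strain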
Conditions: growth OD

Measured: normalized growth

O=[N+]([O-])/C=C/c1ccsc1
active: S. cerevisiae deletion strains, locus YAL013W, strain DEP1, hits give low values 0.0965 | S. cerevisiae deletion strains, locus YAR019C, strain CDC15, hits give low values 0.0973 | S. cerevisiae deletion strains, locus YBL105C, strain PKC1, hits give low values 0.088 | S. cerevisiae deletion strains, locus YBR135W, strain CKS1, hits give low values 0.0811 | S. cerevisiae deletion strains, locus YBR136W, strain MEC1, hits give low values 0.0958 | S. cerevisiae deletion strains, locus YBR160W, strain CDC28, hits give low values 0.0863 | S. cerevisiae deletion strains, locus YBR229C, strain ROT2, hits give low values 0.0538 | S. cerevisiae deletion strains, locus YCL061C, strain MRC1, hits give low values 0.0534 | S. cerevisiae deletion strains, locus YDL017W, strain CDC7, hits give low values 0.0862 | S. cerevisiae deletion strains, locus YDL028C, strain MPS1, hits give low values 0.108 | S. cerevisiae deletion strains, locus YDL101C, strain DUN1, hits give low values 0.0979 and 0.0659 | S. cerevisiae deletion strains, locus YDL108W, strain KIN28, hits give low values 0.1 | S. cerevisiae deletion strains, locus YDL132W, strain cdc53, hits give low values 0.0899 | S. cerevisiae deletion strains, locus YDL214C, strain PRR2, hits give low values 0.0917 | S. cerevisiae deletion strains, locus YDR052C, strain DBF4, hits give low values 0.0918 | S. cerevisiae deletion strains, locus YDR054C, strain cdc34, hits give low values 0.0966 | S. cerevisiae deletion strains, locus YDR150W, strain NUM1, hits give low values 0.319 | S. cerevisiae deletion strains, locus YDR226W, strain ADK1, hits give low values 0.377 | S. cerevisiae deletion strains, locus YDR477W, strain SNF1, hits give low values 0.0976 | S. cerevisiae deletion strains, locus YEL061C, strain CIN8, hits give low values 0.0749 | S. cerevisiae deletion strains, locus YER123W, strain YCK3, hits give low values 0.0988 | S. cerevisiae deletion strains, locus YER133W, strain GLC7, hits give low values 0.0944 | S. cerevisiae deletion strains, locus YFL009W, strain cdc4, hits give low values 0.09 | S. cerevisiae deletion strains, locus YFL029C, strain CAK1, hits give low values 0.0924 | S. cerevisiae deletion strains, locus YFR003C, strain YPI1, hits give low values 0.126 | S. cerevisiae deletion strains, locus YFR019W, strain FAB1, hits give low values 0.0932 | S. cerevisiae deletion strains, locus YFR028C, strain CDC14, hits give low values 0.0832 | S. cerevisiae deletion strains, locus YGR040W, strain KSS1, hits give low values 0.102 | S. cerevisiae deletion strains, locus YGR052W, strain FMP48, hits give low values 0.105 | S. cerevisiae deletion strains, locus YGR078C, strain PAC10, hits give low values 0.0512 | S. cerevisiae deletion strains, locus YGR092W, strain DBF2, hits give low values 0.101 | S. cerevisiae deletion strains, locus YHR030C, strain SLT2, hits give low values 0.086 and 0.114 | S. cerevisiae deletion strains, locus YHR079C, strain IRE1, hits give low values 0.115 | S. cerevisiae deletion strains, locus YHR082C, strain KSP1, hits give low values 0.122 | S. cerevisiae deletion strains, locus YHR087W, strain rtc3, hits give low values 0.0574 | S. cerevisiae deletion strains, locus YHR205W, strain SCH9, hits give low values 0.014 | S. cerevisiae deletion strains, locus YIL147C, strain SLN1, hits give low values 0.266 | S. cerevisiae deletion strains, locus YJL095W, strain BCK1, hits give low values 0.104 | S. cerevisiae deletion strains, locus YJL128C, strain PBS2, hits give low values 0.0942 | S. cerevisiae deletion strains, locus YJL157C, strain FAR1, hits give low values 0.0861 | S. cerevisiae deletion strains, locus YJL187C, strain SWE1, hits give low values 0.0512 | S. cerevisiae deletion strains, locus YJR016C, strain ILV3, hits give low values 0.0858 | S. cerevisiae deletion strains, locus YJR043C, strain POL32, hits give low values 0.0674 | S. cerevisiae deletion strains, locus YJR066W, strain TOR1 (second series), hits give low values 0.0922 | S. cerevisiae deletion strains, locus YJR066W, strain TOR1, hits give low values 0.121 | S. cerevisiae deletion strains, locus YJR075W, strain HOC1, hits give low values 0.072 | S. cerevisiae deletion strains, locus YKL048C, strain ELM1, hits give low values 0.109 | S. cerevisiae deletion strains, locus YKL067W, strain YNK1, hits give low values 0.0882 | S. cerevisiae deletion strains, locus YKL101W, strain HSL1, hits give low values 0.0953 | S. cerevisiae deletion strains, locus YKL190W, strain CNB1, hits give low values 0.0559 | S. cerevisiae deletion strains, locus YKL193C, strain SDS22, hits give low values 0.0818 | S. cerevisiae deletion strains, locus YKL203C, strain TOR2, hits give low values 0.102 | S. cerevisiae deletion strains, locus YLR039C, strain RIC1, hits give low values 0.0823 | S. cerevisiae deletion strains, locus YLR058C, strain SHM2 (second series), hits give low values 0.0499 | S. cerevisiae deletion strains, locus YLR085C, strain ARP6, hits give low values 0.0726 | S. cerevisiae deletion strains, locus YLR113W, strain HOG1, hits give low values 0.133 | S. cerevisiae deletion strains, locus YLR133W, strain CKI1, hits give low values 0.107 | S. cerevisiae deletion strains, locus YLR262C, strain YPT6, hits give low values 0.074 | S. cerevisiae deletion strains, locus YLR403W, strain SFP1, hits give low values 0.0115 | S. cerevisiae deletion strains, locus YML070W, strain DAK1, hits give low values 0.0892 | S. cerevisiae deletion strains, locus YML094W, strain GIM5, hits give low values 0.0766 | S. cerevisiae deletion strains, locus YMR001C, strain CDC5, hits give low values 0.0846 | S. cerevisiae deletion strains, locus YMR205C, strain PFK2 (second series), hits give low values 0.0874 | S. cerevisiae deletion strains, locus YMR219W, strain ESC1, hits give low values 0.0511 | S. cerevisiae deletion strains, locus YMR263W, strain SAP30, hits give low values 0.0973 | S. cerevisiae deletion strains, locus YMR277W, strain FCP1, hits give low values 0.0872 | S. cerevisiae deletion strains, locus YNL006W, strain LST8, hits give low values 0.0854 | S. cerevisiae deletion strains, locus YNL020C, strain ARK1, hits give low values 0.0962 | S. cerevisiae deletion strains, locus YNL153C, strain GIM3, hits give low values 0.0541 | S. cerevisiae deletion strains, locus YNL161W, strain CBK1, hits give low values 0.0827 | S. cerevisiae deletion strains, locus YNL183C, strain NPR1, hits give low values 0.113 | S. cerevisiae deletion strains, locus YNL207W, strain RIO2, hits give low values 0.0963 | S. cerevisiae deletion strains, locus YNL222W, strain SSU72, hits give low values 0.0831 | S. cerevisiae deletion strains, locus YNL298W, strain CLA4 (second series), hits give low values 0.0744 | S. cerevisiae deletion strains, locus YNL307C, strain MCK1 (second series), hits give low values 0.106 | S. cerevisiae deletion strains, locus YNL322C, strain KRE1, hits give low values 0.238 | S. cerevisiae deletion strains, locus YNR030W, strain Alg12, hits give low values 0.0788 | S. cerevisiae deletion strains, locus YOL078W, strain AVO1, hits give low values 0.0843 | S. cerevisiae deletion strains, locus YOL136C, strain PFK27, hits give low values 0.0965 | S. cerevisiae deletion strains, locus YOR061W, strain CKA2, hits give low values 0.0882 | S. cerevisiae deletion strains, locus YOR119C, strain RIO1, hits give low values 0.112 | S. cerevisiae deletion strains, locus YOR231W, strain MKK1, hits give low values 0.109 | S. cerevisiae deletion strains, locus YOR329C, strain SCD5, hits give low values 0.0876 | S. cerevisiae deletion strains, locus YPL031C, strain PHO85, hits give low values 0.0965 | S. cerevisiae deletion strains, locus YPL055C, strain LGE1, hits give low values 0.254 | S. cerevisiae deletion strains, locus YPL153C, strain RAD53, hits give low values 0.0949 | S. cerevisiae deletion strains, locus YPL204W, strain HRR25, hits give low values 0.0984 | S. cerevisiae deletion strains, locus YPL209C, strain IPL1, hits give low values 0.0842 | S. cerevisiae deletion strains, locus YPL241C, strain CIN2, hits give low values 0.106 | S. cerevisiae deletion strains, locus YPL256C, strain CLN2, hits give low values 0.133 | S. cerevisiae deletion strains, locus YPR025C, strain CCL1, hits give low values 0.0831 | S. cerevisiae deletion strains, locus YPR106W, strain ISR1, hits give low values 0.0863 | S. cerevisiae deletion strains, locus YPR111W, strain DBF20, hits give low values 0.0864 | S. cerevisiae deletion strains, locus YPR135W, strain CTF4, hits give low values 0.212 | S. cerevisiae deletion strains, strain NNK1, hits give low values 0.0961 | S. cerevisiae deletion strains, strain TSCII, hits give low values 0.0894 | S. cerevisiae strains, strain wild type, hits give low values 0.0538
